Inconclusive results are not listed. Calls of active or inactive are those of the source. Calls come from the whole dose curve; as a rule, active = well fitted curve in the direction sought with a large enough effect; inconclusive = small, poorly fitted or top-dose-only effect, or another doubt; inactive = no such curve, though single readings can be large; an effect the other way counts as inactive or inconclusive.
Tests used:
NIH3T3 = assay: qHTS assay to identify novel small-molecules to repurpose for Merkel cell carcinoma treatment (AID 1296009); conditions: MCC and control cell lines, CellTiter-Glo viability, 72 h; at 44.8 µM (top of the series) unless noted; note: nearly all actives have a fitted effect of over 60% in size
Outline: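 Cells were treated for 72 hr at 37 degree celsius with compounds in 8- or 11-point dose response. Viability was read by CellTiter-Glo luminescence, normalized to no-cell (cytotoxicity) and DMSO controls.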

C33A = assay: Primary qHTS to identify gynecologic anti-cancer compounds using libraries of approved drugs and bioactive compounds (AID 1345084); conditions: Gynecologic cancer cell panel viability, ATPlite luminescence, 48 h; series mostly up to 57.5 µM; note: nearly all actives have a fitted effect of over 55% in size
Outline: (§1)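 Five-concentration response, 48 h; readout is ATP-driven luciferase luminescence.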

CAOV3 = assay: as above; conditions: Gynecologic cancer cell panel viability, ATPlite luminescence, 48 h; series mostly up to 57.5 µM
Outline: as §1

CASKI = assay: as above; conditions: Gynecologic cancer cell panel viability, ATPlite luminescence, 48 h; series mostly up to 57.5 µM
Outline: as §1

Es-2 = assay: as above; conditions: Gynecologic cancer cell panel viability, ATPlite luminescence, 48 h; series mostly up to 57.5 µM
Outline: as §1

HeLa = assay: as above; conditions: Gynecologic cancer cell panel viability, ATPlite luminescence, 48 h; series mostly up to 57.5 µM
Outline: as §1

Hek293T = assay: as above; conditions: Gynecologic cancer cell panel viability, ATPlite luminescence, 48 h, control line for the selectivity index; series mostly up to 57.5 µM
Outline: as §1

JEG-3 = assay: as above; conditions: Gynecologic cancer cell panel viability, ATPlite luminescence, 48 h; series mostly up to 57.5 µM
Outline: as §1

OV90 = assay: as above; conditions: Gynecologic cancer cell panel viability, ATPlite luminescence, 48 h; series mostly up to 57.5 µM
Outline: as §1

PA-1 = assay: as above; conditions: Gynecologic cancer cell panel viability, ATPlite luminescence, 48 h; series mostly up to 57.5 µM
Outline: as §1

SKOV3 = assay: as above; conditions: Gynecologic cancer cell panel viability, ATPlite luminescence, 48 h; series mostly up to 57.5 µM
Outline: as §1

Tov-21-G = assay: as above; conditions: Gynecologic cancer cell panel viability, ATPlite luminescence, 48 h; series mostly up to 57.5 µM
Outline: as §1

Tov112D = assay: as above; conditions: Gynecologic cancer cell panel viability, ATPlite luminescence, 48 h; series mostly up to 57.5 µM
Outline: as §1

Measured: Potency

N#Cc1cccc(-c2nc(-c3cccnc3)no2)c1
inactive: NIH3T3 inactive [at 17.4 µM] | C33A | CAOV3 | CASKI | Es-2 | HeLa | Hek293T | JEG-3 | OV90 | PA-1 | SKOV3 | Tov-21-G | Tov112D

COc1cc(/C=C/C(=O)O[C@H]2[C@@H]3C=CO[C@@H](O[C@@H]4O[C@H](CO)[C@@H](O)[C@H](O)[C@H]4O)[C@@H]3[C@@]3(CO)O[C@@H]23)ccc1O
inactive: NIH3T3 inactive [at 17.4 µM] | C33A | CAOV3 | CASKI | Es-2 | HeLa | Hek293T | JEG-3 | OV90 | PA-1 | SKOV3 | Tov-21-G | Tov112D

CC1=COC(OC2OC(CO)C(O)C(O)C2O)C2C(CO)CC(OC(=O)/C=C/c3ccc(O)cc3)C12 (configuration not stated)
inactive: NIH3T3 inactive [at 17.4 µM] | C33A | CAOV3 | CASKI | Es-2 | HeLa | Hek293T | JEG-3 | OV90 | PA-1 | SKOV3 | Tov-21-G | Tov112D

COC(=O)C1=CO[C@@H](O[C@@H]2O[C@H](CO)[C@@H](O)[C@H](O)[C@H]2O)[C@@H]2[C@@H](C)[C@@H](OC(=O)/C=C/c3ccccc3)[C@@H](O)[C@H]12
inactive: NIH3T3 inactive [at 17.4 µM] | C33A | CAOV3 | CASKI | Es-2 | HeLa | Hek293T | JEG-3 | OV90 | PA-1 | SKOV3 | Tov-21-G | Tov112D

C=C[C@H]1[C@H](O[C@@H]2O[C@H](CO)[C@@H](O)[C@H](O)[C@H]2O)OC=C(C(=O)OC)[C@H]1CC=O
inactive: all assays above

CC[C@@H](Nc1c(Nc2cccc(C(=O)N(C)C)c2O)c(=O)c1=O)c1ccc(C)o1
inactive: all assays above

CC(=O)O[C@@]1(C)[C@@H]2CC(=C(C)C)C(=O)C[C@@]2(C)CC[C@H]1OC(=O)C1(C)OC1C (some centres not stated)
inactive: all assays above

C=C(C(=O)OC)[C@]12O[C@@](C)(CC[C@@]3(O)/C(=C\C)C(=O)O[C@]3(C)C[C@@H]1OC(=O)C(CO)CN1CCCC1C(=O)O)CC2=O (some centres not stated)
inactive: NIH3T3 inactive [at 17.4 µM] | C33A | CAOV3 | CASKI | Es-2 | HeLa | Hek293T | JEG-3 | OV90 | PA-1 | SKOV3 | Tov-21-G | Tov112D

CC(=O)O[C@@H]1[C@H](OC(C)=O)C[C@@]2(C)C(CC[C@@H](C)[C@]23Cc2c(O)cc4c(c2O3)CN([C@@H](CCC(=O)O)C(=O)O)C4=O)C1(C)C (some centres not stated)
inactive: NIH3T3 inactive [at 17.4 µM] | C33A | CAOV3 | CASKI | Es-2 | HeLa | Hek293T | JEG-3 | OV90 | PA-1 | SKOV3 | Tov-21-G | Tov112D

Cc1cc(CNC(=O)c2cc(C(=O)NCc3ccc(F)c(C)c3)ncn2)ccc1F
inactive: all assays above

Cc1occc(=O)c1O[C@@H]1O[C@H](CO)[C@@H](O)[C@H](O)[C@H]1O
inactive: all assays above

COC1OC(OC)C(O)(CCC2(C)C(C)CCC3(C)C2CC(O)C(O)C32CO2)C1O (configuration not stated)
inactive: NIH3T3 inactive [at 17.4 µM] | C33A | CAOV3 | CASKI | Es-2 | HeLa | Hek293T | JEG-3 | OV90 | PA-1 | SKOV3 | Tov-21-G | Tov112D

O=C(N[C@H](Cc1ccccc1)C(=O)O)c1sc2cc(F)ccc2c1Cl
inactive: all assays above

CC1(C)CC[C@]2(C(=O)O[C@@H]3O[C@H](CO)[C@@H](O)[C@H](O)[C@H]3O)CC[C@]3(C)C(=CCC4[C@@]5(C)C[C@@H](O)[C@H](O)[C@@](C)(CO)C5[C@H](O)C[C@]43C)C2[C@@H]1O (some centres not stated)
inactive: NIH3T3 inactive [at 17.4 µM] | C33A | CAOV3 | CASKI | Es-2 | HeLa | Hek293T | JEG-3 | OV90 | PA-1 | SKOV3 | Tov-21-G | Tov112D
